# An excerpt weighted towards active compounds, which were near 4.5% of everything screened.
# GRK2 aptamer HTS = inhibitors of human GRK2 displacing RNA aptamer; P25098; bead flow cytometry, FAM-aptamer displacement from GRK2; inhibition of aptamer binding, % at 10 µM; 0.59% of 330,000 active; AID 488847;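 active = inhibition of aptamer binding above 40%, roughly 3 SD of noise, on plates passing a quality check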;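 note: median bead fluorescence of bound FAM aptamer so fluorescent compounds give negative values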
# Rtt109 HAT inh = inhibitors of Candida albicans Rtt109/Vps75 histone acetyltransferase | purified Rtt109/Vps75, ThioGlo CoA-SH fluorescence, 4 h | Q5AAJ8 | inhibition, % at 34.9 µM | 0.16% of 330,000 active | AID 540336;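 active = inhibition of at least 50% in every replicate; inconclusive = best replicate reaches 50% inhibition but some replicates fall short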
# Rce1 inh = blocks yeast Ras-converting enzyme; 0.27% of 290,000 active; AID 2563; yeast membranes, quenched prenylated peptide cleavage fluorescence; calls only;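 active = fall in fluorescence gain of 50% or more versus controls, with final raw signal at or below 3038400; inconclusive = same 50% fall but final raw signal above 3038400; inactive = fall in fluorescence gain under 50%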;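 note: plate controls were neutral control wells for no effect and wells lacking membranes for full effect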
# Target sequence (Q03530 whole entry, looked up): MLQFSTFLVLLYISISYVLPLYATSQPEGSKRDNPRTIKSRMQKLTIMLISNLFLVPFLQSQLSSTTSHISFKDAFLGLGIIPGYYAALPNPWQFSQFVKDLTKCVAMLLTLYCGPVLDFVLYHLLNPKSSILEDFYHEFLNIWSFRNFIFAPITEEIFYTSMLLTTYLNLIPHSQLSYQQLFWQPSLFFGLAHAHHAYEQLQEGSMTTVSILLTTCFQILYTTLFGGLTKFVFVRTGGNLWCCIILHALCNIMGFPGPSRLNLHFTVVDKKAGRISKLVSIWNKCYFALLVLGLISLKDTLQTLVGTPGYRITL
# Efflux pump inh = inhibitors of Candida antifungal efflux pumps expressed in yeast | 0.44% of 330,000 active | S. cerevisiae Candida pump triplex, Nile Red efflux | inhibition, % at 10 µM;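 active = plate passing quality check with inhibition over a set limit, or well fluorescence over plate mean plus 4 SD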;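 note: Nile Red retained in pooled yeast measured as flow cytometry median fluorescence; 0% = buffer negative control and 100% = Enniatin B positive control; higher means more Nile Red kept so more efflux inhibition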
# ALR H2O2 inh = inhibitors of human sulfhydryl oxidase ALR. P55789. purified ALR, DTT oxidation, H2O2 HRP-luminol luminescence. inhibition, % (test concentration not listed). 3.8% of 290,000 active. AID 485317;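 active = mean replicate inhibition above about 79%, with every replicate also reaching it, limit read from the data; inconclusive = only one of the two criteria met; inactive = mean below limit and not every replicate reaching it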
# Target sequence (P55789 whole entry, looked up): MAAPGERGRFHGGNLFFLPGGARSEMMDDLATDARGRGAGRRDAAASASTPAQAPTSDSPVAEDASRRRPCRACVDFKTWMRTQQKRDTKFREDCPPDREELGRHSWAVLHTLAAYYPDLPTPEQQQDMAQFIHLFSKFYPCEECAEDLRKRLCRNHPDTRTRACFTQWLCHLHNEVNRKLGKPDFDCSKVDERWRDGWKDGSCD
# HDAC3 inh = inhibitors of human histone deacetylase 3; O15379; recombinant HDAC3, fluorogenic peptide/trypsin coupled, fluorescence; inhibition, % at 8.3 µM; 0.15% of 320,000 active; in the data active = inhibition above about 26%, passing the limit was not always enough; inconclusive = no clear call, values can overlap the other calls
# Cmpd fluor yeast = compound fluorescence in yeast efflux pump counter-screen. shares compounds with Efflux pump inh. S. cerevisiae AD/pABC3, flow cytometry. fluorescence ratio to DMSO, % at 10 µM. 4% of 1,700 active;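 active = fluorescence ratio to DMSO above its plate's cutoff, the plate mean ratio plus 5 SD, cut at about 210% in these data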;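 note: unstained yeast with no Nile Red so the signal is compound autofluorescence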
# CaMdr1 efflux inh = inhibitors of Candida albicans Mdr1 efflux pump; inhibition, % at 10 µM; S. cerevisiae AD/CaMDR1, Nile Red efflux, flow cytometry; AID 588518; 1% of 1,700 active; shares compounds with Efflux pump inh; in the data active = inhibition above about 26%;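 note: 0% = DMSO vehicle and 100% = reference inhibitor; higher means more Nile Red retained so more efflux inhibition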
# Cdr2 pump inh = blocks the Candida albicans Cdr2 efflux pump in yeast; shares compounds with Efflux pump inh; Nile Red retention ratio vs DMSO, % at 10 µM; S. cerevisiae AD/CaCDR2, Nile Red retention, flow cytometry; 4% of 1,700 active; in the data active = Nile Red retention ratio vs DMSO above about 190%;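 note: higher ratio means more blocking of Cdr2 efflux of the dye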
# CaCdr1 efflux inh = Candida Cdr1 efflux pump inhibition | S. cerevisiae AD/CaCDR1, Nile Red efflux, flow cytometry | 1% of 1,700 active | inhibition, % at 10 µM | shares compounds with Efflux pump inh;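 active = inhibition above the screen-wide mean plus twice its standard deviation, cut at about 32% in these data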
# Active calls of the source: *; i = inactive; ? = inconclusive; · = no result given.
SMILES,GRK2 aptamer HTS,Rtt109 HAT inh,Rce1 inh,Efflux pump inh,ALR H2O2 inh,HDAC3 inh,Cmpd fluor yeast,CaMdr1 efflux inh,Cdr2 pump inh,CaCdr1 efflux inh
Cc1ccc(C)c(Cn2nnc3c(=O)[nH]c(C4CCN(S(=O)(=O)c5ccc(S(=O)(=O)N(C)C)cc5)CC4)nc32)c1,4.0,-1.8,i,0.4,2.6,5.8,93.3,-0.3,116.5,0.0
C/C(=N/NC(=O)c1cccc(N2CCCC2=O)c1)c1ccncc1,2.0,2.5,i,-0.1,2.8,-4.7,·,·,·,·
Cc1ccc(S(=O)(=O)N2CC(=O)N3CCN(CCN)C3C2)cc1 (centres undefined),0.0,7.7,·,0.0,4.6,-3.0,·,·,·,·
CCN(CCO)Cc1csc2cc(C)ccc12,1.0,-13.5,i,7.5*,-2.3,1.1,88.0,-0.3,96.3,-0.1
COc1cccc(NC(=O)CSc2ncc(S(=O)(=O)c3ccccc3)c(=O)[nH]2)c1,1.0,-7.7,i,0.4,?,-3.5,·,·,·,·
Nc1c(-c2ccccc2)cnc2ncnn12,21.0,-8.3,i,1.7*,2.1,-5.9,97.0,-0.3,90.9,-0.2
COC(=O)c1cc(C(=O)OC)n(Cc2ccc(C)cc2)c1C,4.0,-18.9,i,-0.1,·,·,·,·,·,·
CC(C)(C)c1nnc(NC(=O)COc2ccc3c(c2)OCO3)s1,0.0,10.3,i,0.0,-29.1,-4.2,112.2,0.1,97.5,-0.2
CCCCc1ccc(N2C(=NC(=O)C3CCCO3)SC3CS(=O)(=O)CC32)cc1 (centres undefined),0.0,0.5,i,0.0,-4.4,0.3,·,·,·,·
Cc1cccc(CN2CCC(C(=O)Nc3ccc(-n4nc(C)cc4C)cc3)CC2)n1,4.0,-9.0,i,0.0,-15.4,-2.1,·,·,·,·
O=C(NCc1ccccc1F)Nc1ccc([N+](=O)[O-])cc1,2.0,-21.9,i,0.0,-1.0,3.7,·,·,·,·
Cc1cccc(C)c1NC(=O)COC(=O)CCc1ccc(S(=O)(=O)N2CCCCC2)cc1,0.0,-0.3,i,18.9*,-10.1,1.2,101.1,-0.3,98.1,0.0
Cc1ccc(C(=O)OCC(=O)NC(C)C2CC3CCC2C3)cc1N (centres undefined),0.0,2.4,·,0.2,1.0,-2.6,·,·,·,·
COc1ccc(-c2nc3ccccc3c(=O)n2CCOc2ccccc2C)cc1,0.0,-2.2,·,0.8*,0.1,-3.1,104.5,0.1,110.3,-0.1
COC(=O)CCCC1=CC2=CC(=O)C(C)(OC(=O)c3cccs3)C(=O)C2=CN1c1ccc(OC)cc1 (centres undefined),1.0,-7.4,i,0.7*,·,6.6,105.8,-0.2,107.2,-0.1
COc1ccc(/C=C2\SC(=O)N(CCC(=O)Nc3ccccc3)C2=O)cc1OC,0.0,-17.7,i,7.6*,-15.5,3.5,97.0,0.0,97.2,0.4
O=[N+]([O-])c1cccc(/C=N/n2c(C3CCCCC3)n[nH]c2=S)c1,1.0,-5.3,i,-0.1,2.7,3.5,·,·,·,·
Cc1ccc(OCc2cc(C(=O)NCC(C)(C)N3CCOCC3)no2)cc1C,0.0,3.2,i,1.5,-10.1,-2.1,98.2,-0.1,97.7,0.8
Cc1ccc(C(C)C)cc1OCC(=O)Nc1nnc(C2CC2)s1,4.0,2.4,·,0.0,-2.9,3.8,101.1,-0.2,106.3,0.2
CCOC(=O)C1CCCCN1S(=O)(=O)c1ccc2c(c1)CC(C)N2C(=O)C1CCC1 (centres undefined),1.0,-4.6,i,-0.1,-2.9,-3.7,103.1,-0.1,96.3,0.1
COc1ccc(CCC(=O)Nc2cc(S(=O)(=O)N3CCCCC3)ccc2N(C)C)cc1,0.0,2.7,·,1.1*,-5.8,0.2,102.5,-0.1,93.2,-0.1
CCN(C(=O)c1cc2c(C)nc3ccccc3c2o1)c1cc(Cl)ccc1OC,0.0,18.3,i,0.1,-6.7,3.1,·,·,·,·
Cc1ccccc1CN1CCC(n2nccc2NC(=O)CCCc2ccccc2)CC1,0.0,3.8,i,1.5*,0.3,2.0,87.6,-0.2,93.2,-0.5
COc1ccccc1NC(=O)c1ccc2c(c1)C(=O)N(Cc1ccco1)C2=O,1.0,2.0,i,-0.1,-7.0,2.1,·,·,·,·
Cc1ccc(-n2c(C)cc(/C([O-])=C(/C(=S)Nc3ccc(F)c(Cl)c3)[n+]3ccccc3)c2C)cc1,1.0,4.3,i,0.9*,-15.8,2.3,101.4,0.2,93.5,0.0
SMILES,GRK2 aptamer HTS,Rtt109 HAT inh,Rce1 inh,Efflux pump inh,ALR H2O2 inh,HDAC3 inh,Cmpd fluor yeast,CaMdr1 efflux inh,Cdr2 pump inh,CaCdr1 efflux inh
CC(Oc1ccc(Br)cc1)C(=O)Nc1nnc(C2CC2)s1 (centres undefined),5.0,-0.1,i,-0.1,0.8,-0.6,99.0,-0.1,109.4,0.1
N#CCCN1CCN(C(=S)c2ccc(-c3ccc(Cl)c(Cl)c3)o2)CC1,0.0,0.3,i,1.0*,1.6,-2.7,104.5,-0.1,89.9,0.1
COc1ccc(C2C(C#N)=C(N)N(c3ccccc3C#N)C3=C2C(=O)CCC3)cc1CN1CCCC1 (centres undefined),0.0,3.4,i,9.6*,-0.7,4.6,103.0,-0.3,91.4,0.0
O=c1[nH]c(C2CCN(S(=O)(=O)c3ccccc3C(F)(F)F)CC2)nc2c1nnn2Cc1cccc(F)c1,2.0,14.2,i,3.1*,1.0,1.7,100.2,-0.1,114.1,0.0
COc1ccc(-c2nc3ccccc3c(=O)n2CCOc2cc(C)ccc2C)cc1,1.0,-2.6,·,0.7*,-0.3,-0.4,101.7,-0.2,111.6,0.1
Cc1cc2nc(-c3ccc(SCC(=O)NC(C)C)nc3)[nH]c2cc1C,0.0,·,i,0.0,-4.0,-44.6,·,·,·,·
Cc1ccc(S(=O)(=O)Nc2cccc(S(=O)(=O)Nc3ccccc3C(=O)O)c2)c(C)c1,3.0,-6.8,·,0.2,10.2,3.8,·,·,·,·
Cc1c(CCC(=O)N[C@@H](CC(C)C)C(=O)O)c(=O)oc2cc3oc4c(c3cc12)CCCC4,1.0,0.9,i,0.1,0.4,3.2,·,·,·,·
CCOC(=O)N1CCN=C1SCc1ccc(C(F)(F)F)cc1,2.0,3.3,i,0.0,-1.1,10.5,·,·,·,·
COc1cc(C(=O)N2CCN(c3cc(Cl)ccc3Cl)CC2)cc(OC)c1OC,0.0,6.1,i,0.6*,43.0,-3.1,101.4,-0.1,91.4,-0.1

# Bioassay records from PubChem BioAssay.
